We go through twelve compounds from PubChem BioAssay AID2283371 (EPA ToxCast).

Inconclusive results are not listed. Calls of active or inactive are those of the source. The calls were made as follows: active = hit-call score of the fitted dose curve at least 0.9, where 1 is the maximum; inconclusive = response in the unintended direction; inactive = score below 0.9.

The target in the experiment is rat Adenosine Transporter (Adot), Slc29a1 (gene 63997) (UniProt O54698). Nature of the experiment: NVS_TR_rAdoT: NovaScreen (NVS) Transporter Assay for rat Adenosine Transporter (Adot). Here is the method: NVS_TR_rAdoT is a biochemical, single-readout assay that uses extracted gene-proteins from Rat forebrain membranes in a tissue-based cell-free assay. Measurements were taken 1 hour after chemical dosing in a 48-well plate.NVS_TR_rAdoT is one of one assay component(s) measured or calculated from the NVS_TR_rAdoT assay. It is designed to make measurements of radioligand binding, a form of binding reporter, as detected with scintillation counting signals by Filter-based radiodetection technology.Data from the assay component NVS_TR_rAdoT was analyzed into 1 assay endpoint. This assay endpoint, NVS_TR_rAdoT, was analyzed in the positive analysis fitting direction relative to DMSO as the negative control and baseline of activity. Using a type of binding reporter, loss-of-signal activity can be used to understand changes in the binding as they relate to the gene Slc29a1. Furthermore, this assay endpoint can be referred to as a primary readout, because the performed assay has only produced 1 assay endpoint. To generalize the intended target to other relatable targets, this assay endpoint is annotated to the transporter intended target family, where the subfamily is nucleoside transporter.
Sequence of rat Adenosine Transporter (Adot), Slc29a1 (gene 63997) (O54698 whole entry, looked up): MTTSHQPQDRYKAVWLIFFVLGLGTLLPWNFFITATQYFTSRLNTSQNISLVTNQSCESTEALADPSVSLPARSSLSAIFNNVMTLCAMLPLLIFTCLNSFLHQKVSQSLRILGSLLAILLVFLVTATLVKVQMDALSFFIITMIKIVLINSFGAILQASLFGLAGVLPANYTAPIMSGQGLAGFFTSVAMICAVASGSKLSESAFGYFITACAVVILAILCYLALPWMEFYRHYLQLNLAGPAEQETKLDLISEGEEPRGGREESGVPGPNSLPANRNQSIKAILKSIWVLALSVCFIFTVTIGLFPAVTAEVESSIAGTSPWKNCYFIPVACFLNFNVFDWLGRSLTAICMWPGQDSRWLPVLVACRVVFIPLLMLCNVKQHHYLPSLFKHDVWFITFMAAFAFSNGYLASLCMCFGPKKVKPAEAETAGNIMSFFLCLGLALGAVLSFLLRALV
Binding assays used specific radioligands (tritiated, iodinated) with non-radioactive competitive displacement ligands in agonist or antagonist protocols (as indicated) and various reference compounds and inhibitors to titrate specific binding to receptors and transporters. Most enzyme assays (CYPs, kinases, phosphatases, proteases, HDACs) used recombinant protein and specific substrates (fluorescence mostly, some colorimetric and radioactive) and inhibitors, followed by a biochemical separation of substrate and product. All assays for the biochemical HTS were initially run in duplicate at a single concentration (10 uM for CYP450 assays and 25 uM for all others). Assay-chemical combinations meeting a pre-defined threshold (e.g., 30% inhibition and other criteria defined below) were then run in singleton concentration-response format with maximum concentration of 20 uM for CYPs and 50 uM for all others. Each assay was run with positive and negative controls, and concurrent controls on every plate. The follow-up (secondary) screen tested active chemical-pairs in concentration series, as well as a few additional assays not tested in the primary screen, some selected negative inactives, and several cases re-run in the concentration series for confirmatory purposes.
Regarding `COc1cc2c(c(OC)c1OC)-c1ccc(OC)c(=O)cc1[C@@H](NC(C)=O)CC2`, the compound was called inactive. For the compound `COc1ccc2cc(S(=O)(=O)N[C@H](CC(=O)N[C@H](Cc3ccc(CN4[C@H](C)CCC[C@@H]4C)cc3)C(=O)N(C)C(C)C)c3ccc4c(c3)OCO4)ccc2c1`, the AC50 (as a rule, the concentration at which the activity in the assay is half-maximal) is 7.85 µM (active).

Take `S=C1NCCN1`: the compound was called inactive.

As to `O=S(=O)(O)C(F)(F)C(F)(F)C(F)(F)C(F)(F)C(F)(F)C(F)(F)C(F)(F)C(F)(F)F`, the call was inactive. Turning to `O=C(O)C(F)(F)C(F)(F)C(F)(F)C(F)(F)C(F)(F)C(F)(F)C(F)(F)F`, the call was inactive.

With `CC[C@H]1OC(=O)[C@H](C)[C@@H](O[C@H]2C[C@@](C)(OC)[C@@H](O)[C@H](C)O2)[C@H](C)[C@@H](O[C@@H]2O[C@H](C)C[C@H](N(C)C)[C@H]2O)[C@](C)(O)C[C@@H](C)C(=O)[C@H](C)[C@@H](O)[C@]1(C)O`, the AC50 was 6.47 µM (active).

As for `Cc1oc(-c2ccccc2)nc1CCOc1cccc2c1ccn2CCC(=O)O`, the compound was called inactive.

`Oc1ccc(Cl)cc1Cl`: the call was inactive. Take `CCCCC(CC)COC(=O)c1ccc(C(=O)OCC(CC)CCCC)c(C(=O)OCC(CC)CCCC)c1` (configuration not stated): the result was inactive. On the same count and under the same terms, then `S=C(S)NCCNC(=S)S.[Mn+2].[S-]C([S-])=NCCN=C([S-])[S-].[Zn+2]`, with “inactive”; and `CCOP(=S)(Oc1ccc([N+](=O)[O-])cc1)c1ccccc1` (configuration not stated), with “inactive”; and `Cn1c(=O)c2c(ncn2C)n(C)c1=O`, with “inactive”.
